Compounds with a hit are over-represented: about 32% of the library has one in this group of screens.
PostGolgi yeast = growth inhibition of a yeast mutant, post-Golgi transport screen; 98,000 tested, 0.9% active; inhibition, % at 10 µM; post-Golgi transport phenotypic cell assay;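 also: yeast cells grown in 1536-well plates; yeast grown about 18 h at 30C before absorbance read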
CYP2C9 activ = activators of human CYP2C9 | P11712 | recombinant CYP2C9, luciferin-H conversion, luminescence; hits give high values; factor 1 = untreated enzyme, 0 = blocked | activation factor at 5 µM | 96,000 tested, 1.4% active | AID 1024;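 active = activation factor of 2 or more for CYP2C9 at a 5 µM dose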;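 also: 0 = sulfaphenazole-blocked wells and 1 = vehicle-only wells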
PostGolgi ctrl = yeast control strain growth, post-Golgi counter-screen; efflux-deficient yeast background strain, growth absorbance A615, 16 h; inhibition, % at 10 µM; 98,000 tested, 5% active
CYP2C9 inhib = inhibitors of human CYP2C9 | P11712 | CYP2C9 Supersomes, luciferin-H conversion, luminescence | inhibition, % at 5 µM | 96,000 tested, 20% active;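 active = blocking of liver enzyme CYP2C9 beyond about 50% at 5 µM, limit read from the data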
CYP2C19 activ = increases human CYP2C19 enzyme activity. P33261. recombinant CYP2C19, luciferin-H EGE luminescence; hits give high values; 0 = fully inhibited enzyme, 1 = untreated enzyme. activation factor at 5 µM. 96,000 tested, under 10 active. AID 1025;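 active = activation factor of at least 2 at 5 µM in the primary screen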;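 also: 0 = wells with 2.5 mM tranylcypromine and 1 = vehicle-only wells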
Target sequence (P33261 whole entry, looked up): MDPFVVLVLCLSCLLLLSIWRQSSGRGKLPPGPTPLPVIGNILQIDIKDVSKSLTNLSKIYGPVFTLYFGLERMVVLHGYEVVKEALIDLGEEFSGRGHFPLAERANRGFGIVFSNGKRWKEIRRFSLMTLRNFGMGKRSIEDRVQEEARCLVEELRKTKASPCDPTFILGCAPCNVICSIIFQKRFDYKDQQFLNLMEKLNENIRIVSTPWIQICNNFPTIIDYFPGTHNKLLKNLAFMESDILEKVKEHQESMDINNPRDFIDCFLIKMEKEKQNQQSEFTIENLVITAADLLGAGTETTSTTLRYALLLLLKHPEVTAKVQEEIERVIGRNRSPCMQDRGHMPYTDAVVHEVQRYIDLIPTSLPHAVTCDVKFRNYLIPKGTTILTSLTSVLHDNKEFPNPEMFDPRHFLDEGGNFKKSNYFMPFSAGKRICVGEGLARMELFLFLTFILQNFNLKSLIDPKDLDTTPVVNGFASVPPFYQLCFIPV
CYP2C19 inhib = blocks human cytochrome P450 2C19. P33261. inhibition, % at 5 µM. 96,000 tested, 21% active. CYP2C19 Supersomes, luciferin-H EGE luminescence, 30 min;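 active = CYP2C19 inhibition above a set limit at 5 µM in the primary screen, cut at about 50% in these data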;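 also: plate controls were negative control wells for no effect and 2.5 mM tranylcypromine positive control for full effect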
* hit, by the source's call. Rule as the data show it, unless noted: active = inhibition above about 30%; inactive = the rest.

SMILES	PostGolgi yeast	CYP2C9 activ	PostGolgi ctrl	CYP2C9 inhib	CYP2C19 activ	CYP2C19 inhib
O=C(Nc1cccnc1)C1(F)C(F)(F)C(F)(F)C(F)(F)C(F)(F)C1(F)F	-1	0.6	6	43	0.8	24
CCCC(=O)N1CCN(c2ccc(NC(=O)c3sc4ccccc4c3Cl)cc2)CC1	-2	1	-5	-1	0.9	15
Cc1cc(C)cc(N(CC(=O)N2CCC(C)CC2)S(C)(=O)=O)c1	2	2.2*	8	-123	0.9	13
Cc1ncoc1C(=O)Nc1ccccc1-c1ccccc1	3	0.7	5	30	0.8	16
CCOC(=O)CCc1c(C)n(CC)c2cc(-c3ccccc3OC)nn2c1=O	6	1	8	3	1	3
Cc1cccc(-n2c(O)c(C=Nc3c(C)n(C)n(-c4ccccc4)c3=O)c3ccccc3c2=O)n1	2	0.6	10	36	0.8	16
COc1ccc(OC)c2sc(NC(=O)C3CC3)nc12	6	0.4	2	57*	0.7	31
COc1ccc(C)cc1-n1nnnc1SCC(=O)N1CCC(C(=O)Nc2nccs2)CC1	-5	0.8	3	24	0.7	33
N#Cc1ccc(CSc2nnc(-c3cnccn3)o2)cc1	-3	0.7	7	27	0.3	70*
O=C(O)C1C2CCC(C2)C1C(=O)NCc1ccccn1 (stereo unspecified)	-2	0.8	3	16	0.9	9
COc1ccccc1OCc1nc(C#N)c(N2CC(C)CC(C)C2)o1 (stereo unspecified)	-2	0.6	28	43	0.6	42
C=C(Br)Cn1c(CC)nc2ccccc21	8	1	-5	-4	1	2
CCN1C(=O)c2ccc(C(=O)NCc3ccccc3)cc2C1=O	42*	1.1	3	-9	1.1	-8
Cc1ccc(C)c(N2CC(=O)N(c3cc(C)ccc3C)CC2=O)c1	3	1.1	-2	-14	1.1	-11
Cc1cc(C)cc(N(CC(=O)N2CCN(Cc3ccccc3)CC2)S(=O)(=O)c2c(C)noc2C)c1	17	1	1	-4	1.1	-10
CCOC(=O)C1=Nc2ccccc2C1=[N+]=[N-]	106*	0.7	101*	27	0.6	40
Cn1nc(C(F)(F)F)c2cc(NC(=O)OCc3ccc(F)cc3)sc21	-4	2.5*	18	-148	0.5	52*
O=C(Nc1ccon1)c1cccc(C(F)(F)F)c1	5	1	14	2	0.6	39
Cc1ccc(-c2csc(=S)n2CC(=O)OCC(=O)NCc2ccco2)cc1	17	0.4	11	56*	0.7	28
COCCn1c(N)c(C(=O)NCc2cccs2)c2nc3ccccc3nc21	6	1	32*	1	1	0
CCOc1ccc(C(=O)c2cccs2)cc1	1	0.5	6	47	0.3	73*
CCOc1ccc(Cn2c(C)nc([N+](=O)[O-])c2SCC(O)CCl)cc1[N+](=O)[O-] (stereo unspecified)	-8	0.4	-4	61*	0.2	76*
O=C(NCc1ccccc1)c1ccc(/C=N/O)nc1	21	1.1	9	-15	0.4	63*
Cn1c(/C(C#N)=C(\O)COc2ccc3ccccc3c2)nc2ccccc21	-1	1.1	-3	-6	0.9	9
COc1ccc2[nH]c3nc(SCc4nnc(-c5ccccc5)o4)nnc3c2c1	2	0.4	12	64*	0.5	50
SMILES	PostGolgi yeast	CYP2C9 activ	PostGolgi ctrl	CYP2C9 inhib	CYP2C19 activ	CYP2C19 inhib
CCN1CCN(c2ncc(C(=O)Nc3cc(Cl)ccc3OC)c3ccccc23)CC1	-4	1.7	3	-66	0.8	15
CCOc1cccc(NC(=O)C2CC(=O)N(C)C(=Nc3ccccc3)S2)c1 (stereo unspecified)	6	0.3	16	74*	0.7	26
CCCc1ccc(-c2cc(C(=O)NN3CCOCC3)c3ccccc3n2)cc1	6	0.1	19	87*	0.6	39
CCCCNc1cc(C)oc(=O)c1C(C)=O	-1	1.1	-6	-14	1.1	-12
O=C(Nc1ccc2[nH]c3c(c2c1)CCCC3)c1ccco1	-7	0.7	0	35	0.7	25
O=C(NCc1ccco1)C1CCCN1C(=O)NCc1ccccc1 (stereo unspecified)	-5	1	6	3	0.9	5
CCOc1cc(S(=O)(=O)N2CCCCCC2)ccc1F	-1	1.3	8	-31	0.1	87*
O=C(CCn1ccc2ccccc21)Nc1ccc(N2CCOCC2)cc1	3	0.7	6	28	0.4	55*
O=C(COC(=O)C1CC1)c1c[nH]c2ccccc12	-5	1	9	-2	0.7	28
